In the supplement of paper PMC10849652:
Of roughly 7,900 targets only a part is listed; those with a hit were picked by preference. About 0.6% of all pairs of compound and target were hits. A number with no mark means an inactive call.

Legend:
Test in all cases: log2 fold change, soluble protein after heating vs DMSO (PISA); higher = thermal stabilisation; K562 cells, 10 uM, 30 min; active = over 0.2 and 3.5 SD of the protein, either way, in both replicates (recomputed)
[1] = compound: C#Cc1cccc(Nc2ncnc3cc(OCCOC)c(OCCOC)cc23)c1 [erlotinib]
Method in brief: (§1)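 K562 cells at 2×10^6 cells/mL were treated for 30 min with 10 μM compound, and aliquots were heated for 3 min over 48°C-58°C before pooling. Extraction used PBS with 0.5% NP-40 at 4°C, and soluble protein was the supernatant after 21,000xg for 90 min, measured by TMTpro 16plex LC-MS/MS with channel sums equalised. Thermal stability values, relative to control samples and from duplicates, are log2 fold changes.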

[2] = compound: C/C(=N\NC(=O)C1=CC(=CC=C1)S(=O)(=O)N2CCOCC2)/C3=C(C=CC(=C3)Cl)O
Method in brief: as §1

[3] = compound: C1=CC(=C(C=C1Cl)C2=NC3=NC=CN=C3C(=N2)NC4=CC=NC=C4)F
Method in brief: as §1

[4] = compound: C1=CC(=CC=C1C2=NC3=C(N2)C=C(C=C3)C(=O)N)OC4=CC=C(C=C4)Cl
Method in brief: as §1

[5] = compound: C1=CC2=C(C=CC(=C2)/C=C\3/C(=O)NC(=NCC4=CC=CS4)S3)N=C1
Method in brief: as §1

[6] = compound: C1=CC2=NC=CN=C2C=C1/C=C/3\C(=O)NC(=O)S3
Method in brief: as §1

[7] = compound: C1=CC=C(C=C1)C2=NC(=C(N2)C3=CC=NC=C3)C4=CC(=C(C=C4)Cl)O
Method in brief: as §1

[8] = compound: C1=CC=C2C(=C1)C3=NNC4=CC=CC(=C43)C2=O
Method in brief: as §1

[9] = compound: C1CCN(C1)C(=O)NC2=CC=CC(=C2)NC3=NC=C(C(=N3)NCCC4=CN=CN4)Br
Method in brief: as §1

[10] = compound: C1CN(CCC1(CC2=CC=C(C=C2)Cl)N)C3=NC=NC4=C3C=CN4
Method in brief: as §1

[11] = compound: C1COCCN1CCN2C3=CC=CC=C3N=C2NC(=O)C4=CC(=CC=C4)[N+](=O)[O-] [IRAK-1-4 Inhibitor I]
Method in brief: as §1

[12] = compound: C=CC(=O)N1CCC[C@@H](n2nc(-c3ccc(Oc4ccccc4)cc3)c3c(N)ncnc32)C1 [ibrutinib]
Method in brief: as §1

[13] = compound: CC(=O)c1cnc2ccc(-c3cc(Cl)c(O)c(Cl)c3)nc2c1N[C@H]1CC[C@H](CN(C)C)CC1
Method in brief: as §1

[14] = compound: CC(C)(C)Cn1c(N)nc2ccc(-c3[nH]c(C(C)(C)C)nc3-c3ccc(F)cc3)nc21 [ralimetinib]
Method in brief: as §1

[15] = compound: CC(C)(O)CC(=O)NCCn1ccc2ncnc(Nc3ccc(Oc4cccc(C(F)(F)F)c4)c(Cl)c3)c21
Method in brief: as §1

[16] = compound: CC(C)C1=C2N=C(C=C(N2N=C1)NCC3=CC=CC=C3)NCCCCCCN
Method in brief: as §1

[17] = compound: CC(C)C[C@@H](C=O)NC(=O)[C@H](CC(C)C)NC(=O)[C@H](CC(C)C)NC(=O)OCc1ccccc1
Method in brief: as §1

[18] = compound: CC(C)N(C[C@H]1O[C@@H](n2cnc3c(N)ncnc32)[C@H](O)[C@@H]1O)[C@H]1C[C@@H](CCc2nc3cc(C(C)(C)C)ccc3[nH]2)C1 [pinometostat]
Method in brief: as §1

[19] = compound: CC1=C(C(CC(=O)N1)C2=CC=C(C=C2)C(F)(F)F)C(=O)NC3=C(C=C4C(=C3)C=NN4)F
Method in brief: as §1

[20] = compound: CC1=C(C2=C(C=C1)C(=O)C3=CC=CC=C3N2CCCN)C
Method in brief: as §1

Sequence of UniProt Q8N128 (Q8N128 whole entry, looked up): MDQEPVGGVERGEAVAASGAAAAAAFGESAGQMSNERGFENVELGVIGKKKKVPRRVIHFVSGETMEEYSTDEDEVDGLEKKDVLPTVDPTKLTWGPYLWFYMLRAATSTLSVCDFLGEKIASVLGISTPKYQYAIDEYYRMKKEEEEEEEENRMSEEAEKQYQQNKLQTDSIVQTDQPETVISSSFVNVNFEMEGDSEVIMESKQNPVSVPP
Sequence of UniProt Q7L014 (Q7L014 whole entry, looked up): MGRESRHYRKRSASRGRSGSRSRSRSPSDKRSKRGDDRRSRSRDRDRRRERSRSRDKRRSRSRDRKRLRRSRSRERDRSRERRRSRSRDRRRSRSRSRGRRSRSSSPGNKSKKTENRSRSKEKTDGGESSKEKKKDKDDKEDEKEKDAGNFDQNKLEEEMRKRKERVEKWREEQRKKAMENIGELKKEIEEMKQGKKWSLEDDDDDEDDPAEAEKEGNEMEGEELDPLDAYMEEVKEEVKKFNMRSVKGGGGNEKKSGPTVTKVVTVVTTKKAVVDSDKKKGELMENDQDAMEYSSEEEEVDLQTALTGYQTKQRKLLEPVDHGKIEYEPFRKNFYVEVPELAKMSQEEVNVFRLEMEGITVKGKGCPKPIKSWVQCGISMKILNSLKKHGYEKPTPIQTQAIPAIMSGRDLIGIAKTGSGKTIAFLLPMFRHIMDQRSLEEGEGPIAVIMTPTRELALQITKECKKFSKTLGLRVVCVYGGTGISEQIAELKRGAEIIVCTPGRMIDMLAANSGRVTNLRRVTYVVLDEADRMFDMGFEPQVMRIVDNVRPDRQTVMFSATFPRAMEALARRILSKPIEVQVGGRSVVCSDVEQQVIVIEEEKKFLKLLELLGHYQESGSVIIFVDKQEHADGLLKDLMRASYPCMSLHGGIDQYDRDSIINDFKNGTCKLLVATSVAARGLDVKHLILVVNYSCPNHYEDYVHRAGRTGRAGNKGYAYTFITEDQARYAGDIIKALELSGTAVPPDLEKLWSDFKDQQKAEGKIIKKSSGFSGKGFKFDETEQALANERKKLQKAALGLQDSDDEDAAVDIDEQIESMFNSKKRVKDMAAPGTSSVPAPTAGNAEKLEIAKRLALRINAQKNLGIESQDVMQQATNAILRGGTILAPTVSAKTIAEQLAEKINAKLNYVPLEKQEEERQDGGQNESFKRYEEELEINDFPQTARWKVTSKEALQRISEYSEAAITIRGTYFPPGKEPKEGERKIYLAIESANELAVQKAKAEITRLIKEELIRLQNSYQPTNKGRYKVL
Sequence of UniProt P39656 (P39656 whole entry, looked up): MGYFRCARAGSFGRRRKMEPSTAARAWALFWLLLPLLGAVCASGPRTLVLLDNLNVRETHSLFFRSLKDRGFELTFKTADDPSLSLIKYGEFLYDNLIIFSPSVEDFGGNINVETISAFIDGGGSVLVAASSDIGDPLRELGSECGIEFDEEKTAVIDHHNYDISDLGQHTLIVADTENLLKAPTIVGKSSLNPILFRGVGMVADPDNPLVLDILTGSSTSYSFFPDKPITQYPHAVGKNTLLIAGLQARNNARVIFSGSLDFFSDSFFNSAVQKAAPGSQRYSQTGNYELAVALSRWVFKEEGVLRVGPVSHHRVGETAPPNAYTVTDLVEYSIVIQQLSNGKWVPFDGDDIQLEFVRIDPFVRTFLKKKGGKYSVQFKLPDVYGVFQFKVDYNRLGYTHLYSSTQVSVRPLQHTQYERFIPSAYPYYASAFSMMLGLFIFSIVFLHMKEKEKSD
Sequence of UniProt O75071 (O75071 whole entry, looked up): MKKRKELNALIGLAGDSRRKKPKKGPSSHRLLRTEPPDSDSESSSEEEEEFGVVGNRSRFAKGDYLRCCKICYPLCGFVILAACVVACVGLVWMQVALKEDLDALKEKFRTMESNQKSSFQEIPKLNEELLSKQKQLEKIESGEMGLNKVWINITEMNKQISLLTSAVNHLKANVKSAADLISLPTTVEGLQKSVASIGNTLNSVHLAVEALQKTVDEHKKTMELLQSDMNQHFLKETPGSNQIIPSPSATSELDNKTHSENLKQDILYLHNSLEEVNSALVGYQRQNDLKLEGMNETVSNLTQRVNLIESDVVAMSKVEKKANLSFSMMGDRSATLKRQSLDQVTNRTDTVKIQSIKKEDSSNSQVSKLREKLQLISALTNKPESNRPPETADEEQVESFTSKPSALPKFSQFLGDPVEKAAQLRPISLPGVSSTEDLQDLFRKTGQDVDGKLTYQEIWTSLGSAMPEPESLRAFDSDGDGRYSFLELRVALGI
Sequence of UniProt Q96GG9 (Q96GG9 whole entry, looked up): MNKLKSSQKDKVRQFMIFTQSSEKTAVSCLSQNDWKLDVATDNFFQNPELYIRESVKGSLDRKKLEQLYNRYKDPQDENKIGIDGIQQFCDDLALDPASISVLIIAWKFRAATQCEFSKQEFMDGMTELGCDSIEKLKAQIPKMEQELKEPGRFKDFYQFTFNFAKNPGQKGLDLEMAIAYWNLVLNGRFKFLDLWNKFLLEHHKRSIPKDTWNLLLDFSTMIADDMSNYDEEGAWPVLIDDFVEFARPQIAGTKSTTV
Sequence of UniProt P41091 (P41091 whole entry, looked up): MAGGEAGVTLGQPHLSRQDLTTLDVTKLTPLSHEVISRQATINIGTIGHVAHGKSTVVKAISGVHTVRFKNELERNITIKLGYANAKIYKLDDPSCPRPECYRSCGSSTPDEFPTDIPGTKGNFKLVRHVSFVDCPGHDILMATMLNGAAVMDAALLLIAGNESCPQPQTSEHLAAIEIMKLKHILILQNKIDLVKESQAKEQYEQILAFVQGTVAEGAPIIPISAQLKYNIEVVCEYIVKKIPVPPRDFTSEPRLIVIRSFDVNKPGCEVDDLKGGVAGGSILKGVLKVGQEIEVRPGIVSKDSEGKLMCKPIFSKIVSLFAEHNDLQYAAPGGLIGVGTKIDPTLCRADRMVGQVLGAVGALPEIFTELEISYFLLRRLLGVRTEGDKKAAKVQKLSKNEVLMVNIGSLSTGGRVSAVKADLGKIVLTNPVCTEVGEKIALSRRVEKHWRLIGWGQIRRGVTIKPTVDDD
Sequence of UniProt Q04637 (Q04637 whole entry, looked up): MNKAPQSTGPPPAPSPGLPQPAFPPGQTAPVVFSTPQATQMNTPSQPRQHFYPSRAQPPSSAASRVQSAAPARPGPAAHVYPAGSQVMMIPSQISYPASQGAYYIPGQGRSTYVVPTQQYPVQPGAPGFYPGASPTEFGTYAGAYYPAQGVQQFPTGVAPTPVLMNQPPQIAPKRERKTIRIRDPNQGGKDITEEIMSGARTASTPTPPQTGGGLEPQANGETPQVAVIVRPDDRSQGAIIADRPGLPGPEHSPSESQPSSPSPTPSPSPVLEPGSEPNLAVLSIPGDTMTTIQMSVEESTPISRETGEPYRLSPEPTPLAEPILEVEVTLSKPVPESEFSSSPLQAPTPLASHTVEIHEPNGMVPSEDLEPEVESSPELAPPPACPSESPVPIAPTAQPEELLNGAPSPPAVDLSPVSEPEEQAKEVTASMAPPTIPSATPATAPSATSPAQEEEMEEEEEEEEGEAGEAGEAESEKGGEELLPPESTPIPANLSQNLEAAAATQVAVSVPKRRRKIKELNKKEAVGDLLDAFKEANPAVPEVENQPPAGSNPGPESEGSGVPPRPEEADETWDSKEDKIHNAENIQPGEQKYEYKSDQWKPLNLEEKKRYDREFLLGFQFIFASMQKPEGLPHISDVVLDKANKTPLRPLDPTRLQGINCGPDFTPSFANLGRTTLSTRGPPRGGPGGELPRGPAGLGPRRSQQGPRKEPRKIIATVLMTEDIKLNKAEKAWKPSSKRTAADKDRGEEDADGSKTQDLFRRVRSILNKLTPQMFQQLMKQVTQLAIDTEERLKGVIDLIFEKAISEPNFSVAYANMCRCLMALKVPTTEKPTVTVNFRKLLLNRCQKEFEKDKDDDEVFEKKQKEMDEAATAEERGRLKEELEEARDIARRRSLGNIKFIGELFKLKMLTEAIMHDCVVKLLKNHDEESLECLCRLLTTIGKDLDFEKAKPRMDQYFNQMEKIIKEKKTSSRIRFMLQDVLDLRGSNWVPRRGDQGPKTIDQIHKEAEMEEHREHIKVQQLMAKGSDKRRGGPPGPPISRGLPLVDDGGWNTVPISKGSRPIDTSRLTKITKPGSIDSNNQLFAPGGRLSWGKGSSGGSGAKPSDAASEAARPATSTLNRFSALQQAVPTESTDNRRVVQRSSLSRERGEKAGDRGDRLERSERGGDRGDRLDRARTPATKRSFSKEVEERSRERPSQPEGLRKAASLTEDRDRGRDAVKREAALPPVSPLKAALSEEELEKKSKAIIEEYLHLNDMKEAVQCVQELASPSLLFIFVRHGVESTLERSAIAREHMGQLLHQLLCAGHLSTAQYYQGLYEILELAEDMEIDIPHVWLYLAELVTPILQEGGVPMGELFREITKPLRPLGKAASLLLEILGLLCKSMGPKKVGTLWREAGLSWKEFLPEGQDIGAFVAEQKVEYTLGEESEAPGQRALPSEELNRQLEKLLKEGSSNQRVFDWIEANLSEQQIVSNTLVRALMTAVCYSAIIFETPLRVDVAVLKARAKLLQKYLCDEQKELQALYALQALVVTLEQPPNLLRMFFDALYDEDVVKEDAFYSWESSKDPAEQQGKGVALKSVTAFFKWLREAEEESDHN

Target | log2 fold change [1] | log2 fold change [2] | log2 fold change [3] | log2 fold change [4] | log2 fold change [5] | log2 fold change [6] | log2 fold change [7] | log2 fold change [8] | log2 fold change [9] | log2 fold change [10] | log2 fold change [11] | log2 fold change [12] | log2 fold change [13] | log2 fold change [14] | log2 fold change [15] | log2 fold change [16] | log2 fold change [17] | log2 fold change [18] | log2 fold change [19] | log2 fold change [20]
DCUN1D1 (UniProt Q96GG9) | -0.038 | 0.052 | 0.041 | -0.009 | 0.015 | 0.001 | 0.021 | -0.014 | -0.017 | 0.024 | 0.031 | 0.016 | -0.06 | -0.047 | -0.002 | -0.061 | -0.022 | -0.035 | 0.014 | 0.018
EDC4 (UniProt Q6P2E9) | -0.045 | 0.1 | -0.058 | 0.017 | -0.177 | -0.069 | -0.035 | -0.151 | -0.023 | -0.041 | -0.041 | -0.001 | -0.387 (active) | 0.019 | 0.007 | -0.181 | 0.022 | 0.05 | -0.016 | -0.032
DDX46 (UniProt Q7L014) | 0.053 | 0.23 | 0.134 | 0.081 | 0.034 | 0 | -0.023 | -0.022 | -0.062 | -0.141 | -0.113 | -0.034 | -0.299 | -0.095 | -0.18 | -0.034 | 0.026 | -0.066 | -0.107 | 0.152
EIF2S3 (UniProt P41091) | -0.028 | -0.041 | -0.18 | -0.004 | -0.023 | -0.006 | -0.037 | 0.015 | -0.023 | -0.06 | -0.126 | 0.021 | -0.004 | 0.061 | 0.05 | 0.052 | 0.075 | 0.077 | 0.005 | 0.195
DDOST (UniProt P39656) | -0.033 | 0.003 | 0.004 | -0.014 | -0.085 | 0.014 | 0.253 (active) | 0.012 | -0.002 | -0.003 | -0.038 | -0.027 | 0.057 | 0.156 | 0.015 | -0.081 | -0.036 | 0.015 | 0.024 | -0.041
FAM177A1 isoform 2 (UniProt Q8N128) | 0.048 | 0.042 | 0.038 | 0.023 | 0.036 | 0.02 | 0.024 | -0.037 | 0.109 | 0.044 | 0.042 | 0.038 | 0.033 | 0 | -0.242 | -0.245 | 0.029 | 0.081 | 0.062 | -0.019
EIF4G1 isoform 8 (UniProt Q04637) | -0.092 | 0.128 | -0.065 | 0.011 | -0.036 | -0.089 | -0.099 | -0.246 | -0.197 | -0.28 | -0.124 | -0.148 | -0.3 | 0.057 | -0.053 | -0.387 | 0.046 | 0.149 | 0.096 | 0.018
EFCAB14 (UniProt O75071) | 0.051 | -0.053 | 0.013 | 0.024 | -0.049 | 0.033 | 0.159 | -0.119 | 0.044 | -0.032 | -0.016 | 0.043 | -0.196 | 0.135 | -0.009 | -0.127 | -0.063 | -0.061 | -0.035 | 0.006
